Test results from PubChem BioAssay (Tox21).
Records with an inconclusive call do not appear. Where a call stands in place of a potency, no number is given. Unmarked numbers belong to inactive results. Active and inactive are the calls of the source. Calls follow the shape of the dose curve; as a rule, active = well fitted cell-killing curve with a large enough effect in the repeat runs; inconclusive = weak or mixed curves, or effect the other way; inactive = flat fitted curve, though single readings scatter.

Columns and labels:
[1] = cAMP Responsive Elements (CRE) small molecule antagonists, cell-based qHTS assay: qHTS cell viability counter screen (AID 2060913); also: nearly all actives have a fitted effect of over 40% in size
How it was run: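 HEK293T CRE-bla, 2,000 cells/well, 18 h preincubation; cpd in DMSO + NKH477 0.25 uM final, 3 h 37 C/5% CO2; LiveBLAzer 2 h RT, then CellTiter-Glo 30 min RT, luminescence.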

[2] = cAMP Responsive Elements (CRE) small molecule agonists, cell-based qHTS assay: qHTS cell viability counter screen (AID 2060914);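 also: viability read after 3 h of compound exposure; nearly all actives have a fitted effect of over 50% in size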
How it was run: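 HEK 293T CRE-bla; DMEM + 10% dialyzed FBS, 25 mM HEPES; 18 h pre-incubation; compound 3 h, 37 °C/5% CO2; CellTiter-Glo added after reporter read; luminescence after 30 min RT.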

SMILES | Potency [1] | Potency [2] | viability change, negative = cytotoxic [1] | activity change, negative = cytotoxicity [2]
C=CCn1c(=O)n(CC=C)c(=O)n(CC=C)c1=O | inactive | inactive |  | 
C[N+]1(C)[C@@H]2CC(OC(=O)[C@H](CO)c3ccccc3)C[C@H]1[C@@H]1O[C@@H]12 (stereo not given in full) | inactive | inactive |  | 
CC(C)(CCC(=O)O)C(=O)O | inactive | inactive |  | 
O=S(=O)(O)c1ccccc1/C=C/c1ccc(-c2ccc(/C=C/c3ccccc3S(=O)(=O)O)cc2)cc1 | inactive | inactive |  | 
Nc1ccc(N)c(Cl)c1 | inactive | inactive |  | 
CCCCCCCCCCCCC | inactive | inactive |  | 
COc1cc(C=O)ccc1O | inactive | inactive |  | 
Cc1ccnc(N)c1 | inactive | inactive |  | 
C[C@H](N)C(=O)N[C@@H](C)C(=O)NC1[C@H]2CN(c3nc4c(cc3F)c(=O)c(C(=O)O)cn4-c3ccc(F)cc3F)C[C@@H]12 (stereo not given in full) | inactive | inactive |  | 
CC(C)(O)C(=O)O | inactive | inactive |  | 
COc1cccc(OC)c1C(=O)O | inactive | inactive |  | 
C=CCOC(=O)c1ccc(C(=O)OCC=C)c(C(=O)OCC=C)c1 | inactive | inactive |  | 
COC(=O)c1cccc(Cl)c1 | inactive | inactive |  | 
C/C=C/CO | inactive | inactive |  | 
CN(C)CC/C=C1/c2ccccc2COc2ccc(CC(=O)O)cc21 | inactive | inactive |  | 
Cl[Si](Cl)(c1ccccc1)c1ccccc1 | inactive | inactive |  | 
CCCC(C(=O)OCCN(CC)CC)(c1ccccc1)c1ccccc1 | inactive | inactive |  | 
CC1=CC[C@@H]2C[C@H]1C2(C)C |  |  | -0.978% [at 18.9 µM] | -0.0766% [at 18.9 µM]
CC1(C)O[C@H]2CC(=O)OC[C@]23[C@H]2CC[C@@]4(C)[C@H](c5ccoc5)OC(=O)[C@H]5O[C@]54[C@]2(C)C(=O)C[C@@H]13 | inactive | inactive |  | 
Cc1ccc(S)cc1 | inactive | inactive |  | 
C#C[C@]1(O)CC[C@H]2[C@@H]3CCC4=Cc5oncc5C[C@]4(C)[C@H]3CC[C@@]21C | inactive | inactive |  | 
O=C1OC(=O)c2ccccc21 | inactive | inactive |  | 
CC(C)COC(=O)/C=C/c1ccccc1 | inactive | inactive |  | 
O=C1OCc2ccccc21 | inactive | inactive |  | 
NCCOCCOCCN | inactive | inactive |  | 

SMILES | Potency [1] | Potency [2] | viability change, negative = cytotoxic [1] | activity change, negative = cytotoxicity [2]
CC1CCc2nccnc21 (stereo not given) | inactive | inactive |  | 
CC[N+](C)(CC)CCOC(=O)C1c2ccccc2Oc2ccccc21 | inactive | inactive |  | 
Cc1cc2cc3c(C)cc(=O)oc3c(C)c2o1 | inactive | inactive |  | 
C/C=C(\C)C(C)=O | inactive | inactive |  | 
C=C(C)C(=O)OCC1CCCO1 (stereo not given) | inactive | inactive |  | 
CCO[Si](OCC)(OCC)c1ccccc1 | inactive | inactive |  | 
CC(=O)C(C)C | inactive | inactive |  | 
CSc1ccc(Cl)cc1 | inactive | inactive |  | 
Cc1ccc(OC(=O)CC(C)C)cc1 | inactive | inactive |  | 
C=CC(C)(CCC=C(C)C)OC(C)=O (stereo not given) | inactive | inactive |  | 
O=Nc1ccc(NO)cc1 | inactive | inactive |  | 
CCOc1ccc2[nH]cc(C(=O)NCc3ccccc3)c(=O)c2n1 | inactive | inactive |  | 
CCC(Cl)C(Cl)C(Cl)CC(Cl)C(Cl)C(C)Cl (stereo not given) | inactive | inactive |  | 
CC(=O)NCc1c(I)c(NC(C)=O)c(I)c(C(=O)O)c1I | inactive | inactive |  | 
CCO[Si](CCCS)(OCC)OCC | inactive | inactive |  | 
O=C1OC2(c3ccccc31)c1cc(I)c(O)c(I)c1Oc1c2cc(I)c(O)c1I | inactive | inactive |  | 
CC(CCc1ccc(O)cc1)NCCc1ccc(O)c(O)c1 (stereo not given) | inactive | inactive |  | 
CCN(CC)CCNC(=O)COc1ccc(Cl)cc1 | inactive | inactive |  | 
c1ccc2c(c1)c1cccc3ccc4cccc2c4c31 | inactive | inactive |  | 
COc1cccc(N(C)C(=S)Oc2ccc3c(c2)CCCC3)n1 | inactive | inactive |  | 
Nc1nc2ncc(CNc3ccc(C(=O)N[C@@H](CCC(=O)O)C(=O)O)cc3)nc2c(=O)[nH]1 | inactive | inactive |  | 
O=C(O)c1ccc(O)cc1O | inactive | inactive |  | 
O=C(c1ccccc1)c1cc(Cl)ccc1O | inactive | inactive |  | 
Oc1c(Cl)cc(Cl)c(Cl)c1Cl | inactive | inactive |  | 
O=C(O)Cc1cccc(-c2cc(CCCCCCc3ccc(O[C@H]4O[C@H](CO)[C@@H](O)[C@H](O)[C@@H]4O)c(-c4cccc(CC(=O)O)c4)c3)ccc2O[C@H]2O[C@H](CO)[C@@H](O)[C@H](O)[C@@H]2O)c1 |  |  | 1.99% [at 0.349 µM] | 10.9% [at 0.349 µM]
